Values joined by “and” are separate entries in the source; they are usually repeats but may differ in a detail not shown here. Equal values may be shown once. Records with an inconclusive call do not appear. Where a call stands in place of a potency, no number is given. Active and inactive are the calls of the source. Unless noted, the call rests on the fitted dose curve; in most records, active means well fitted curve in the direction sought with a large enough effect in the repeat runs; inconclusive means weak or mixed curves; inactive means no such curve, though single readings can be large; an effect the other way counts as inactive or inconclusive.
Legend:
[1] = Caspase-3/7 induction in HepG2 cells by small molecules, qHTS assay (AID 1346978); further: nearly all actives have a fitted effect of over 15% in size
In short: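 Wild-type HepG2 cells (2,000/well) were settled 5 h at 37 C, 5% CO2, then exposed to compounds in DMSO for 17 h. Caspase-3/7 activity was read by luminescence 30 min after adding Caspase-Glo 3/7 reagent at room temperature.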

[2] = Caspase-3/7 induction in CHO-K1 cells by small molecules, qHTS cell viability counter screen (AID 1346979); further: nearly all actives have a fitted effect of over 35% in size; further: potency means the concentration at half of the fitted maximal effect
In short: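 Wild-type CHO-K1 cells (1,500/well) treated with compound after 5 h plating; after 16 h at 37C, viability read as CellTiter-Fluor fluorescence following 1 h reagent incubation, in the same wells as the caspase read.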

[3] = Caspase-3/7 induction in CHO-K1 cells by small molecules, qHTS assay (AID 1346980); further: nearly all actives have a fitted effect of over 15% in size
In short: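 Wild-type cells were seeded at 1,500 per well and settled 5 hr at 37 C, 5% CO2, then exposed to DMSO-dissolved compounds for 17 hr. Caspase-Glo 3/7 reagent was added, and luminescence was read after 30min at room temperature.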

[4] = Caspase-3/7 induction in HepG2 cells by small molecules, qHTS cell viability counter screen (AID 1346981); further: nearly all actives have a fitted effect of over 30% in size; further: potency means the concentration at half of the fitted maximal effect
In short: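 In this quantitative HTS counter screen, compounds delivered in DMSO were left on unmodified HepG2 cells for 16 hr at 37 C. Viability was then determined fluorometrically with CellTiter-Fluor, in parallel with caspase-3/7 induction in the same wells.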

[5] = target: Nuclear receptor subfamily 1 group I member 2 (Homo sapiens) (UniProt O75469); assay: Human pregnane X receptor (PXR) small molecule agonists, qHTS assay (AID 1346982); further: nearly all actives have a fitted effect of over 35% in size; further: potency means the concentration at half of the fitted maximal effect
Chain of Nuclear receptor subfamily 1 group I member 2 (Homo sapiens) (O75469 whole entry, looked up): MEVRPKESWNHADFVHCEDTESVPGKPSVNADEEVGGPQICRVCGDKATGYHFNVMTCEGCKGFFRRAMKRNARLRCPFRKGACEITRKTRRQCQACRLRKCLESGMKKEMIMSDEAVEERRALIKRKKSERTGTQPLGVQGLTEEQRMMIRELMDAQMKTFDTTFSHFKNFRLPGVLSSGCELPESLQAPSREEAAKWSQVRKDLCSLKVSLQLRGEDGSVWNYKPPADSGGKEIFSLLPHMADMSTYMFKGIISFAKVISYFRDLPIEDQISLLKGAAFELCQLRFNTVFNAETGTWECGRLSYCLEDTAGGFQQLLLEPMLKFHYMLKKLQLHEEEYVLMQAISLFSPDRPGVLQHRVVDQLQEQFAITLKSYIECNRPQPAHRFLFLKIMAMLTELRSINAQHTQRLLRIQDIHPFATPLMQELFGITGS
In short: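 Reporter HepG2 cells expressing PXR-Luc are cultured in charcoal-stripped FBS (5%), treated with compounds for 24 hr at 37 C, and assayed by ONE-Glo luminescence after 30 min at room temperature.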

[6] = target: Acetylcholinesterase (Homo sapiens) (UniProt P22303); assay: Acetylcholinesterase (AChE) small molecule antagonists: colormetric cell-based qHTS assay (AID 1347395; calls by dose curve; further: nearly all actives have a fitted effect of over 30% in size; further: potency means the concentration at half of the fitted maximal effect)
Chain of Acetylcholinesterase (Homo sapiens) (P22303 whole entry, looked up): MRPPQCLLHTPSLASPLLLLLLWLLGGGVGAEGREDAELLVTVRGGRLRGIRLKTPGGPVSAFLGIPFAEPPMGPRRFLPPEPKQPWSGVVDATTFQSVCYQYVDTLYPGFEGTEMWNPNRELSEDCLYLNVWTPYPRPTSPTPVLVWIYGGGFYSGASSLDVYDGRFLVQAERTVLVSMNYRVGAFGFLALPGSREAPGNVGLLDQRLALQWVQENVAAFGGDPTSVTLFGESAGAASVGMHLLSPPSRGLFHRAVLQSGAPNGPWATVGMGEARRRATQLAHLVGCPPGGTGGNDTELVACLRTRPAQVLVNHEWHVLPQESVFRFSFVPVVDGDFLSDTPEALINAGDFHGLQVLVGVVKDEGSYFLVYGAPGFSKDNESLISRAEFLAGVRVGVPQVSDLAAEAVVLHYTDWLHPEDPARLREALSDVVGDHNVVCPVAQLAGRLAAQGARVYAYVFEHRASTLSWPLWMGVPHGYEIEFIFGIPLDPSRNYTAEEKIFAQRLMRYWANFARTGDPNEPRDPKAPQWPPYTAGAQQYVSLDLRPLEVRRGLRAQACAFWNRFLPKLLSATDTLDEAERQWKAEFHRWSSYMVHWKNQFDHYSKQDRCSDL
In short: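 SH-SY5Y cells attached overnight, exposed to compound 30 min at 37 C, then given DTNB/acetylthiocholine; after 90 min at 37 C, colorimetric thiocholine read gives cellular AChE activity.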

[7] = target: Acetylcholinesterase (Homo sapiens) (UniProt P22303); assay: Acetylcholinesterase (AChE) small molecule antagonists: enzyme-based qHTS assay (AID 1347397; calls by dose curve; further: nearly all actives have a fitted effect of over 55% in size; further: potency means the concentration at half of the fitted maximal effect); settings: Potency: AChE enzyme activity inhibition; outcome: AChE enzyme activity inhibition
In short: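 Tox21 library chemicals are tested in qHTS format against recombinant human AChE. The enzyme, dispensed at 50 mU/mL, sits with compound for 30 min at room temperature. A DTNB–acetylthiocholine cocktail follows, and colour is read after 10 min.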

[8] = target: Nuclear receptor subfamily 1 group I member 2 (Homo sapiens) (UniProt O75469); assay: CYP3A4 induction through human pregnane X receptor (PXR) by small molecules, qHTS assay (AID 1346984); further: nearly all actives have a fitted effect of over 40% in size
In short: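 Induction measured in HepG2-based DPX-2 cells co-expressing human PXR and a CYP3A4 promoter-driven luciferase. After a 24-hour compound exposure, cells received CYP3A4 luciferin substrate at 3uM final for 3 hours, and light output was then recorded.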

[9] = target: Nuclear receptor subfamily 1 group I member 2 (Homo sapiens) (UniProt O75469); assay: Human pregnane X receptor (PXR) activation by small molecules, qHTS assay (AID 1346985); further: nearly all actives have a fitted effect of over 40% in size; further: potency means the concentration at half of the fitted maximal effect
In short: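 DPX-2 cells (HepG2 co-transfected with a PXR response element and a CYP3A4-promoter luciferase construct) were seeded at 2,000 per well, rested 5 hr at 37C, then exposed to DMSO-dissolved compounds for 24 hr. Activation was read as luciferase luminescence.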

[10] = target: Acetylcholinesterase (Homo sapiens) (UniProt P22303); assay: Acetylcholinesterase (AChE) small molecule antagonists: fluorescence cell-based qHTS assay (AID 1347398; calls by dose curve; further: nearly all actives have a fitted effect of over 50% in size; further: potency means the concentration at half of the fitted maximal effect); settings: Potency: AChE activity; outcome: AChE activity
In short: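 Cellular AChE inhibition: SH-SY5Y cells treated with test chemical for 30 min at 37 C, then acetylthiocholine hydrolysis followed over 40 min at room temperature via thiocholine-reactive Thiolite Green fluorescence (490/520 nm).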

| SMILES | Potency [1] | Potency [2] | Potency [3] | Potency [4] | Potency [5] | Potency [6] | Potency [7] | outcome [8] | Potency [9] | Potency [10] |
| --- | --- | --- | --- | --- | --- | --- | --- | --- | --- | --- |
| Cc1ccc(N)c(C)c1 | inactive | inactive | inactive | inactive |  |  |  |  |  |  |
| C[C@H]1O[C@H](OC2[C@@H](O)[C@@H](O)C(O)[C@H](O)[C@H]2O)[C@@H](N)C[C@@H]1N=C(N)C(=O)O (some centres undefined) | inactive | inactive | inactive | inactive | inactive | inactive | inactive |  |  |  |
| c1ccc2c(c1)-c1cccc3cccc-2c13 | inactive | inactive | inactive | inactive |  |  |  |  |  |  |
| CC(C)(C)NCC(O)c1ccccc1Cl (centres undefined) | inactive | inactive | inactive | inactive | inactive | inactive | inactive | inactive | inactive | inactive |
| CC(C)CCON=O | inactive | inactive | inactive | inactive | inactive | inactive | inactive | inactive | inactive | inactive |
| C[CH2][Hg][S]c1ccccc1C(=O)O | inactive | 1.72 µM (active) and 1.88 µM (active) | inactive | 12.2 µM (active) and 13.3 µM (active) |  |  |  |  |  |  |
| O=CC=O | inactive | inactive | inactive | inactive | inactive |  | inactive | inactive | inactive |  |
| c1ccc2sc(SNC3CCCCC3)nc2c1 | inactive | inactive | inactive | inactive | 60.4 µM (active) and 48.6 µM (active) | inactive | inactive | inactive | inactive | inactive |
| COc1ccccc1N1CCNCC1 | inactive | inactive | inactive | inactive | inactive |  |  | inactive | inactive |  |
| O=C(O)CCCOc1ccc(Cl)cc1Cl | inactive | inactive | inactive | inactive |  |  |  |  |  |  |
| CCN(C(C)=O)c1cccc(-c2ccnc3c(C#N)cnn23)c1 | inactive | inactive | inactive | inactive | inactive |  | inactive | inactive | inactive | inactive |
| O=[N+]([O-])O[C@H]1CO[C@H]2[C@@H]1OC[C@H]2O[N+](=O)[O-] | inactive | inactive | inactive | inactive | inactive |  | inactive | inactive | inactive |  |
| C=CC(C)(CCC=C(C)C)OC(=O)c1ccccc1N (centres undefined) | inactive | inactive | inactive | inactive |  |  |  |  |  |  |
| CCCCCl | inactive | inactive | inactive | inactive | inactive |  | inactive | inactive | inactive | inactive |
| FC(F)OC(F)(F)C(F)Cl (centres undefined) | inactive | inactive | inactive | inactive | inactive |  | inactive | inactive | inactive | inactive |
| CCCCCCCCP(=O)(O)O | inactive | inactive | inactive | inactive | inactive | inactive | inactive |  |  |  |
| CCOC(=O)NC(O)C(Cl)(Cl)Cl (centres undefined) | inactive | inactive | inactive | inactive | inactive |  | inactive | inactive | inactive | inactive |
| CN1C[C@H](C(=O)N[C@]2(C)O[C@@]3(O)[C@@H]4CCCN4C(=O)[C@H](Cc4ccccc4)N3C2=O)C=C2c3cccc4[nH]cc(c34)C[C@H]21 | inactive | 30.8 µM (active) and 18 µM (active) | inactive | 30.8 µM (active) and 22.6 µM (active) | 2.74 µM (active) and 4.03 µM (active) | 1.01 µM (active) and 8.32 µM (active) | 5.67 µM (active) | inactive | 2.51 µM (active) | 0.505 µM (active) |
| Cc1ncc(C[n+]2csc(CCO)c2C)c(N)n1 | inactive | inactive | inactive | inactive |  |  |  |  |  |  |
| O=C(N/N=C/c1ccc([N+](=O)[O-])o1)c1cc([N+](=O)[O-])cc([N+](=O)[O-])c1O | inactive | 23.7 µM (active) | inactive | 13.3 µM (active) | inactive |  | inactive | inactive | inactive |  |
| NP(N)(=O)NC(=O)c1ccc(F)cc1 | inactive | inactive | inactive | inactive | inactive |  | inactive | inactive | inactive | inactive |
| CCOC(=O)c1cncn1C(C)c1ccccc1 (centres undefined) | inactive | inactive | inactive | inactive | 26.6 µM (active) | inactive | inactive | inactive |  | inactive |
| CCCCC(CC)CO[N+](=O)[O-] (centres undefined) | inactive | inactive | inactive | inactive | inactive | inactive | inactive |  |  |  |
| C=CCc1ccc(OC(=O)Cc2ccccc2)c(OC)c1 | inactive | inactive | inactive | inactive | inactive | inactive | inactive |  |  |  |
| C[N+](C)(C)CCOC(=O)C(O)(c1ccccc1)c1ccccc1 | inactive | inactive | inactive | inactive | inactive | inactive | inactive | inactive | inactive | inactive |
| [Cl-].[Cl-].[Hg+2] | inactive | 483 nM (active) and 2.43 µM (active) | inactive | 27.2 µM (active) and 54.5 µM (active) |  |  |  |  |  |  |
| c1ccc2c(c1)sc1ccccc12 | inactive | inactive | inactive | inactive | inactive | inactive | inactive | inactive | inactive |  |
| CN1C(=O)CN=C(c2ccccc2)c2cc([N+](=O)[O-])ccc21 | inactive | inactive | inactive | inactive | inactive | inactive | inactive | inactive |  | inactive |

Source: PubChem BioAssay (Tox21)
